Rv3671c inh – inhibitors of M. tuberculosis serine protease Rv3671c. P9WHR9. inhibition, % at 5.96 µM. 320,000 tested, 0.048% active; in the data active = inhibition above about 38%;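 also: extracellular domain of Rv3671c used as enzyme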
RN4220 kill – kills Staphylococcus aureus RN4220. S. aureus RN4220 growth, OD600, 16 h. 330,000 tested, 0.33% active. AID 1259311. inhibition, % (test concentration not listed); in the data active = inhibition above about 85%
Mtb hypoxia inh – Mtb hypoxia fluorescent reporter inhibition | 300,000 tested, 0.1% active | fluorescence inhibition, % (no concentration beside the values) | M. tuberculosis hypoxia-regulated fluorescent reporter, fluorescence; in the data active = fluorescence inhibition mostly above about 23%, no sharp cut-off; inactive = mostly below about 17%
Mtb bLac sens – beta-lactam sensitization of Mtb H37Rv | M. tuberculosis H37Rv growth with meropenem, percent inhibition | inhibition, % at 25 µM | 330,000 tested, 0.27% active | AID 434955; call rule not given here;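 also: growth measured after seven days incubation then overnight dye step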
ugtP null kill – kills S. aureus RN4220 lacking UgtP | 330,000 tested, 0.54% active | AID 1259309 | growth inhibition, % (concentration not given with the values) | S. aureus RN4220 ugtP deletion, OD600 growth, 16 h; in the data active = growth inhibition above about 68%
UGM FP inh – Mtb UDP-galactopyranose mutase inhibition. 320,000 tested, 0.06% active. inhibition, % at 10 µM. purified UGM, fluorescence polarization probe displacement. P9WIQ1; in the data active = inhibition above about 10%, passing the limit was not always enough
Target sequence (P9WIQ1 whole entry, looked up): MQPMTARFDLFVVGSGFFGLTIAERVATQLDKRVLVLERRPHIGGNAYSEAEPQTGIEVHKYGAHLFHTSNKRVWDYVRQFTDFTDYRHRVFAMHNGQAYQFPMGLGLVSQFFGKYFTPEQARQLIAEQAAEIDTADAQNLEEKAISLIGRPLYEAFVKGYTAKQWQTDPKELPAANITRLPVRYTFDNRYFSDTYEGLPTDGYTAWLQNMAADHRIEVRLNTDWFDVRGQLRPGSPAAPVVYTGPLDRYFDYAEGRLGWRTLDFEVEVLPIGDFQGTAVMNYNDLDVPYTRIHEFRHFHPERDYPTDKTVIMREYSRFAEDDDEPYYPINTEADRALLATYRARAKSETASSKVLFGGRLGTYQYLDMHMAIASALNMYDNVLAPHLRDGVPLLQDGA
A number is an active result; 0 = inactive; - = not tested or not shown. Most compounds without a hit are left out; they make up all but 0.68% or so of the library.

SMILES	Rv3671c inh	RN4220 kill	Mtb hypoxia inh	Mtb bLac sens	ugtP null kill	UGM FP inh
CCN1CC2C3C(=O)N(C)C(=O)C3[C@](CC)(C1=O)N2C(=O)c1ccc(C(C)(C)C)cc1 (stereo not given in full)	-	0	0	-	0	-
O=C(NC(=S)Nc1ccccc1Br)C1CC1	0	0	0	0	0	0
C=CCOC(=O)C1=C(C)NC(SC)=C(C#N)C1c1ccc(OCC)cc1 (stereo not given)	0	0	0	0	91	0
CCCCOc1ccc(/C=C/C(=O)OCC(=O)NC2CCS(=O)(=O)C2)cc1OCC (stereo not given)	0	0	0	0	92	0
CCCn1c(=O)c(C(=O)Nc2cccc(C)c2)c(O)c2ccccc21	-	0	0	0	84.2	0
CC(C)OC(=O)CC(=O)c1sc2nc3c(cc2c1N)CN(C)CC3	0	0	0	0	0	16
CN(CC=CC#CC(C)(C)C)Cc1cccc2ccccc12	-	0	0	-	88.5	-
CCCc1ccc(-c2ccc(-c3noc(-c4ccncc4)n3)cc2)nc1	0	0	0	0	0	0
NC1CCN(c2c(F)cc3c(=O)c(C(=O)O)cn(C4CC4)c3c2Cl)C1 (stereo not given)	0	100.2	-	0	100.1	0
CC(=NNC(=O)c1ccccc1)c1c(C)[nH]n(-c2ccccc2)c1=O	-	0	0	-	0	-
O=S(=O)(/N=C(\Sc1ccccc1)c1ccccc1)c1ccc(Cl)cc1	0	-	-	0	-	0
Cc1ccc(C)c(N2CCN(S(=O)(=O)c3ccc4c(c3)NC(=O)CO4)CC2)c1	0	0	0	0	0	0
CCC[C@@H](CN1CCC[C@H]1CN1C(N)=NC[C@H]1C(C)C)N1C[C@@H](Cc2ccccc2)N(CCCC2CCCC2)C1=N	0	100	-	0	101	0
NC(N)=NS(=O)(=O)c1ccc(NC(=S)NC(=O)/C=C/c2ccccc2)cc1	0	0	0	0	0	0
CC(C)(C)OC(=O)CNC(=O)c1[nH]cnc1C(=O)NC(CCCCNC(=O)OC(C)(C)C)C(=O)OC(C)(C)C (stereo not given)	-	0	0	-	0	-
NC(N)=NS(=O)(=O)c1ccc(NC(=S)NC(=O)Cc2ccc(Cl)cc2)cc1	0	0	0	0	88	0
CCOc1ccc(Oc2ccc(NS(=O)(=O)c3cc(C(=O)O)ccc3Cl)cc2)cc1	0	0	0	0	0	0
CC[C@@H](C)[C@@H]1CN([C@@H](C)CN2CCC[C@H]2CN2C(N)=NC[C@@H]2Cc2ccccc2)C(=N)N1CCc1ccc(Cl)c(Cl)c1	0	-	-	0	-	0
CC(CN1C(=O)C(=O)NCC1Cc1ccc(O)cc1)NC(=O)Cc1ccccc1 (stereo not given)	-	0	0	-	0	-
Cc1sc2ncnc(SCC(=O)N3c4ccccc4Sc4ccc(Cl)cc43)c2c1C	0	0	0	0	0	0
O=C(Nc1nc(-c2ccccc2)cs1)c1cccs1	0	0	-	0	0	0
CCCN(CC(=O)Nc1ccccc1C)C(=O)CCl	0	0	35.0	0	0	0
CCC(C)(C)c1ccc(OCCCC[n+]2ccccc2)c(C(C)(C)CC)c1	0	101	-	0	100	0
Cc1onc(-c2c(Cl)cccc2Cl)c1COC(=O)c1ccc(Cl)cc1	0	0	0	0	89	0
O=C(Nc1nc(-c2ccc(Cl)s2)cs1)c1cccs1	0	0	0	0	98.9	0
SMILES	Rv3671c inh	RN4220 kill	Mtb hypoxia inh	Mtb bLac sens	ugtP null kill	UGM FP inh
COc1ccc(C2CC(=O)C=C(C=Cc3ccccc3)C2)cc1 (stereo not given)	-	0	0	-	0	-
O=C1CCc2ccccc2N1	0	0	0	0	0	0
CC1Oc2cc3c(-c4c(O)cc(O)c5c(O)c6c(cc45)OC(C)C(C)C6=O)c(O)cc(O)c3c(O)c2C(=O)C1C (stereo not given)	39.6	98.2	-	0	97.6	0
CCCC1C2CN(C(C)C)CC=C2C(C#N)=C(N)C1(C#N)C#N (stereo not given)	0	0	0	0	0	13
CCCSc1ccc(C2C3C(=O)N(CC)C(=O)C3[C@]3(C(=O)OC)CCCCN23)cc1 (stereo not given in full)	-	0	0	-	0	-
CNc1ccc2oc(CC3O[C@@]4(CCC3C)OC(C(C)C(=O)c3ccc[nH]3)C(C)CC4C)nc2c1C(=O)O (stereo not given in full)	-	96.4	-	-	99.5	-
CCC1Sc2ccc(S(=O)(=O)Nc3ccc(OC)cc3)cc2NC1=O (stereo not given)	0	96	0	0	93	0
O=C(NN=C1C(=O)c2cccc3cccc1c23)c1ccc(Cl)cc1	-	97	0	-	92	-
CCCOc1ccc(C(=O)ON=C(CC)c2ccc(C)cc2)cc1	-	0	0	-	93	-
CN1CC=C2C(C#N)=C(N)C(C#N)(C#N)C(CCc3ccccc3)C2C1 (stereo not given)	0	0	0	0	0	0
CC(C)(C)c1ccc(Cn2ccc(-c3ccc4c(c3)OCO4)n2)cc1	0	0	0	0	93.4	0
